Several values for one entry are separate records, joined by “and”; a condition that tells them apart may be missing. Equal values may be shown once. Hit rate of the full screen: of about 34,000 compounds, about 290 (0.85%) showed an effect of 50% or more. What follows is part of a selection rich in strong results, with near analogues and random picks from the rest.

The test concerns Plasmodium falciparum. Description: Plasmodium falciparum sporozoite viability assay. Format: functional, organism-based. Set-up: scale not given: in the data most compounds retested in dose-response had high values.

Turning to `Cc1cc(C(F)(F)F)nc(C2CCN(C(=O)CO)CC2)n1`, the “Percent Effect” value is -4.597%.
Same read-out and setting: the value for `Cl.Fc1ccccc1OCCc1cc(C2CNCCO2)n[nH]1` (configuration not stated) was -0.03121%.
On the same count and under the same terms, the value for `Cc1cc(CN2CCN(C(=O)NCc3csc(C)n3)CC2)on1` was -16.07%.
Turning to `Cc1nc2ccccc2nc1CN1CCc2c(nc(C3CC3)n2C)C1`, the “Percent Effect” value (10 mM as filed; unlikely as a test dose) was -9.933% and -2.839%.
Turning to `O=C(NCC1CCOC1)Nc1ccc(OCC(F)(F)F)nc1` (configuration not stated), the “Percent Effect” value was found to be -8.857%.
On the same count and under the same terms, the same measure for `COc1ccccc1OCCNC(=O)CN1CCc2cncnc2C1`: -7.271%.
Consider `Cn1cnc2c1CCN(Cc1nc(-c3ccco3)no1)C2`, for which, where the note is “10 mM as filed; unlikely as a test dose”, the “Percent Effect” value is 12.07% and 12.49%.
On the same count and under the same terms, the value for `Cn1cnc2c1CCN(Cc1csc(-c3ccccc3F)n1)C2` was 76.94% and 88.44% and 75.64%.
`CCC1CN(C(=O)c2cccnc2O)CCC(=O)N1Cc1ccccc1` (configuration not stated): the “Percent Effect” value (10 mM as filed; unlikely as a test dose) was -11.65% and -22.98%.
The same measure, in the same setting: the value for `Cn1cnnc1C1CCN(C(=O)CCCOc2ccccc2F)CC1` was 83.01% and 69.05% and 60.83%; that for `CC(C)c1n[nH]c(C(=O)Nc2ccnn2C(C)C)c1Br` was 92.02% and 87.97% and 88.19%.
The same measure, in the same setting: the same measure for `c1csc(-c2noc(CN3CCc4cncnc4C3)n2)c1`: 24.87% and 17.34% and 36.23%.
On to `C[C@H]1C(=O)NC[C@H]2CN(Cc3cccc(F)c3)C[C@H]21.O=C(O)C(F)(F)F`, for which the “Percent Effect” value was -1.083%.
On the same count and under the same terms, the same measure for `CCc1nn(C)c(Cl)c1CN(CCOC)Cc1cnn(C)c1`: -2.336%.
On the same count and under the same terms, the same measure for `Cc1cnn(CC2CCCN2C(=O)c2c(C)noc2C(C)C)c1` (configuration not stated): 2.244%; for `COc1cccc(-c2ccnc(C3CCNCC3)c2)c1`: 4.65%; for `Cc1c(-c2cc(C(=O)N3CCc4ncc(Cl)cc4C3)on2)cnn1C`: 3.017%.
On the same count and under the same terms, the value for `O=C(NCC1CC1)C1CN(C(=O)NC2CCCC2)Cc2cncn2C1` (configuration not stated) was 10.46%.
With `COc1ccc(S(=O)(=O)N2C[C@@H]3CN(C)CCO[C@@H]3C2)cc1`, the “Percent Effect” value is given as 1.798%.
Turning to `COc1cccc(-n2cc(CN(C)C(=O)c3cnc(O)cn3)cn2)c1`, where the note is “10 mM as filed; unlikely as a test dose”, the “Percent Effect” value was 70.55% and 77.42%.
On the same count and under the same terms, the value for `OC1CCN([C@@H]2CCN(c3nc(-c4ccccc4)no3)C[C@H]2O)CC1` was 63.55% and 40.94%; that for `O[C@H]1CN(c2nc(-c3ccccc3)no2)C[C@@H]1N1CCOCC1` was -27.06% and -32.72%.
With `Fc1cnc(N2C[C@@H]3C[C@@H](c4nc(C5CC5)cs4)O[C@@H]3C2)nc1.O=C(O)C(F)(F)F`, the “Percent Effect” value is -20.62%.
Same read-out and setting: the same measure for `CCc1noc(CN(CC)Cc2cc3cc(C)ccc3[nH]c2=O)n1`: -10%.
In the case of `CC(CO)CN(Cc1ccccc1)Cc1cnc2ccccc2n1` (configuration not stated), for the setting “10 mM as filed; unlikely as a test dose”, the “Percent Effect” value is 33.49% and 37.4%.
Same read-out and setting: the value for `CC(C)(CO)Nc1ccc(-c2nc(-c3ccccc3F)no2)cn1` was 13.89% and 24.65%; that for `COc1ccc(-c2ccc(C3CNCCO3)nc2)cc1.Cl` (configuration not stated) was 82.18% and 93.08% and 86.88%.
As for `O=C(CCOc1ccccc1F)N1CCC(O)CC1`, under “10 mM as filed; unlikely as a test dose”, the “Percent Effect” value was -2.056% and -15.58% and -4.248%.
On to `Cc1ccc(CNC2CCCc3c2cnn3Cc2ccccc2)s1.Cl` (configuration not stated), for which the “Percent Effect” value is given as -20.07%.
On the same count and under the same terms, the value for `CCCc1ncc(CNC2(c3ccc(Cl)cc3)CCC2)cn1` was 9.707%; that for `CNCC(=O)N1CCCC(c2ccnc(Nc3cnccn3)n2)C1` (configuration not stated) was -8.636%; that for `CNc1cc(C)nc(C2CN(Cc3ccc(Cl)cn3)CCO2)c1` (configuration not stated) was 20.7%.
Still for that read-out and setting: the value for `CN(C)c1ncc(-c2ccc(F)cc2)c(C2CNCCO2)n1.Cl` (configuration not stated) was 8.117%.
Still for that read-out and setting: the same measure for `Cn1ccnc1CN1CCN(Cc2noc(C3CC3)n2)CC1`: 10.42%.
On to `COCC(=O)N1CCOC(c2ccc(N(C)C)cn2)C1` (configuration not stated), for which the “Percent Effect” value amounted to -1.133%.
Still for that read-out and setting: the value for `c1cnc(-c2nc(CN3CCC(c4ccn[nH]4)CC3)cs2)nc1` was 5.764%; that for `Cc1csc(NC(=O)[C@@H]2C[C@H]3[C@H](CCN3c3ncccn3)O2)n1.O=C(O)C(F)(F)F` was 2.312%.
In the case of `Cc1ccc2c(c1)C(=O)NCC1(CCN(C(=O)c3cc(C)no3)CC1)O2`, the “Percent Effect” value turned out to be 21.42%.
On to `Cl.Clc1ccc(-c2ccc(C3CNCCO3)nc2)cc1` (configuration not stated), for which, for the setting “10 mM as filed; unlikely as a test dose”, the “Percent Effect” value is 88.25% and 80.55% and 85.69%.
For `Cc1cccc(NC2CCN(C(=O)Nc3ccc(F)c(F)c3)CC2)n1`, the “Percent Effect” value (10 mM as filed; unlikely as a test dose) is 48.63% and 63.22% and 54.45%.
Regarding `COCc1cncc2c1CCN(C(=O)c1ccc(C#N)cc1)C2.O=C(O)C(F)(F)F`, the “Percent Effect” value came out at 7.706%.
For `CC1CN(c2ccccc2Cl)C(=O)CN1C(=O)c1c[nH]c(=O)c(Cl)c1` (configuration not stated), the “Percent Effect” value stood at 1.644%.
Turning to `c1cnc(-c2nc(CN3CCN(CC4CC4)CC3)cs2)nc1`, the “Percent Effect” value (10 mM as filed; unlikely as a test dose) is 84.72% and 73.85% and 60.32%.
Take `Cl.Cn1ncc2c1CCCC2NCc1cccc(C(F)(F)F)c1` (configuration not stated): the “Percent Effect” value is reported as -3.477%.
Consider `COc1ccc(S(=O)(=O)NC(=O)COC2CCCCC2)cc1C`, for which the “Percent Effect” value is on record as -5.465%.
`CC(=O)N1CCC(c2ccnc(Nc3ccc(C)cn3)n2)C1` (configuration not stated): the “Percent Effect” value (10 mM as filed; unlikely as a test dose) is -6.604% and -1.275% and 4.318%.
Regarding `COc1ccc(CN(C)[C@@H]2CN(C(=O)c3cnn(C)c3)C[C@H]2O)cc1`, the “Percent Effect” value was 2.355%.

These data come from ChEMBL document CHEMBL3988442, “University of Dundee, Small-Polar-MMV Screening Library” (2021).
